High-throughput results deposited in PubChem by National Center for Advancing Translational Sciences (NCATS).
PLK1 PBD block: inhibitors of human PLK1 polo-box domain binding; P53350; Plk1 PBD binding of FITC phosphopeptide, fluorescence polarization; Potency, µM, inactives show max response, negative = inhibition, hits mostly inhibitors; 2.8% of 360,000 active; also: series mostly up to about 57 µM; % is scaled to controls: 0 for no effect and ±100 for the full control effect; nearly all actives have a fitted effect of over 65% in size
BAZ2B inh: inhibitors of human BAZ2B bromodomain; 4.4% of 360,000 active; Potency, µM (doses to about 114 µM), for the others: top-dose activity change, negative = inhibition, most hits filed as inhibitors; AlphaScreen BAZ2B-H3K14Ac peptide displacement; Q9UIF8; also: % is scaled to controls: 0 for no effect and ±100 for the full control effect; nearly all actives have a fitted effect of over 60% in size
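AlphaScreen displacement: compounds (up to 110uM) incubated 30 min at room temperature with a preformed 50 nM BAZ2B/50 nM biotinylated H3K14Ac peptide complex in PBS pH 7.4 with Tween-20. Donor and acceptor beads at 10 ug/mL final added, 20 min light-protected before reading.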
HP1b binding inh: blocks HP1-beta chromodomain binding to methylated histone tails; P83916; AlphaScreen HP1-beta / biotin-H3K9me3 peptide binding; Potency, µM (highest dose often 114 µM), for the others: at the highest dose activity change, negative = inhibition, hits mostly inhibitors; 0.56% of 390,000 active; also: nearly all actives have a fitted effect of over 70% in size
Target sequence (P83916 whole entry, looked up): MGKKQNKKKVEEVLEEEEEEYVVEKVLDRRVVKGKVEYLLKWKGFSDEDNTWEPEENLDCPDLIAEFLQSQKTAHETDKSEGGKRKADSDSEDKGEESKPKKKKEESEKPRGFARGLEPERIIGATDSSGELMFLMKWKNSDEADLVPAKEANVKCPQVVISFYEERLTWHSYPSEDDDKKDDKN
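Compound inhibition of the preformed complex between 50 nM HP1-beta and 50 nM biotinylated H3K9me3 peptide was read by AlphaScreen. Buffer was PBS pH 7.4 with 0.01% Tween-20. Incubations ran 30 min at room temperature, with 10 ug/mL donor/acceptor beads.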
G9a block: blocks human histone lysine methyltransferase G9a. Q96KQ7. G9a H3K9 monomethylation, AlphaScreen, 2 h. Potency, µM (highest dose often 102 µM), for inactives: top-dose activity, negative = inhibition, actives largely listed as inhibitors. 8.8% of 350,000 active. AID 504332; also: % is scaled to controls: 0 for no effect and ±100 for the full control effect; nearly all actives have a fitted effect of over 75% in size
Target sequence (Q96KQ7 913-1193 limits assumed): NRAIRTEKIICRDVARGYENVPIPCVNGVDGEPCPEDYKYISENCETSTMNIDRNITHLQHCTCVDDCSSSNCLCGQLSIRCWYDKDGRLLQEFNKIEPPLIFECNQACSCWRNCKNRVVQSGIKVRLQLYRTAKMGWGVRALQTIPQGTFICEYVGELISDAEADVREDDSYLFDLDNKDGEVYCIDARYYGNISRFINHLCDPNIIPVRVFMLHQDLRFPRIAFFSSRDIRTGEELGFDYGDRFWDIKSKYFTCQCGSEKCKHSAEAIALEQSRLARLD
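G9a (20 nM) preincubated 15 min RT with compounds, then 500 nM biotinylated H3K9 peptide and 20 uM SAM added; 2 h RT reaction. Monomethyl-H3K9 product detected by AlphaScreen with anti-H3K9me1 antibody, streptavidin donor and anti-rabbit IgG acceptor beads.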
12-LOX inh: ALOX12 (human) lipoxygenase inhibition; AID 1671190; 1.1% of 580,000 active; purified 12hLO, xylenol orange hydroperoxide absorbance; P18054; Potency, µM (doses to about 108 µM), for inactives: at the top dose activity change, negative = inhibition, usual class: inhibitors; also: % is scaled to controls: 0 for no effect and ±100 for the full control effect
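Purified human 12hLO (150 nM final) in 25 mM Hepes, 0.01% Triton X-100, pH 7.0 was preincubated 15 min at room temperature with compound. Then 40 uM arachidonic acid was added, 30 min. Hydroperoxide was read by Fe-XO absorbance ratio 573/405 nm.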
JMJD2A Tudor: blocks the human JMJD2A Tudor domain | O75164 | AlphaScreen JMJD2A-Tudor / H3K4me3 peptide binding | Potency, µM (top dose mostly 114 µM), for inactives: at the highest dose activity change, negative = inhibition, actives largely listed as inhibitors | 4.4% of 390,000 active; also: % is scaled to controls: 0 for no effect and ±100 for the full control effect; nearly all actives have a fitted effect of over 50% in size
Starred values were filed as active, the others as inactive; u = inconclusive; x = no result given; [ ] = remark or other dose. Rows were chosen to be rich in hits. Some 9% of all compounds tested hit in one or more screens of this group. Calls follow the shape of the dose curve; as a rule, active = well fitted curve in the direction sought with a large enough effect; inconclusive = small, poorly fitted or top-dose-only effect, or another doubt; inactive = no such curve, though single readings can be large; an effect the other way counts as inactive or inconclusive. Potency is read from the fitted curve at half-maximal effect.

SMILES	PLK1 PBD block	BAZ2B inh	HP1b binding inh	G9a block	12-LOX inh	JMJD2A Tudor
CCOc1cc(C2Nc3cccc4cccc(c34)N2)ccc1O	-29%	u	-35%	10µM*	x	-33%
O=c1oc(-c2ccc(O)c(O)c2)cc2cc(O)cc(O)c12	-2%	x	-2%	x	2.5µM*	u
Cc1ccc(/C([O-])=C(/C(=S)NCc2ccccc2)[n+]2ccccc2)cc1[N+](=O)[O-]	-3%	u	-9%	20µM*	u	-25%
CCCCn1c(SCC(=O)Nc2nnc(C)s2)nnc1-c1ccoc1C	1%	0%	12%	14%[59 µM]	-6%	10%
CCN(c1ccccc1)S(=O)(=O)c1ccc(Cl)c(NC(=O)CSc2nncs2)c1	1%	4%	18%	5%	-8%	79µM*
C=Cc1cc2c(cc1O)CCC1C2CCC2(C)C(O)CCC12 (centres undefined)	1%	x	4%	x	u	-26%
CCCCn1c(-c2ccco2)nc2ccccc2c1=O	-10%	-22%	49%	50µM*	3%	5%
Cc1cc(C)c(S(=O)(=O)N2CCOC2CNC(=O)C(=O)NCCc2ccc(S(N)(=O)=O)cc2)c(C)c1 (centres undefined)	-18%	-31%	40%	12%	14%	-19%
O=[N+]([O-])c1cc(Cl)c(O)c2ncccc12	-25%	20µM*	u	25µM*	5.6µM*	22µM*
O=C(c1sc2cc([N+](=O)[O-])ccc2c1Cl)N1CCCCC1	-10%	u	u	u	-20%	u
CCn1c(=N)n(CC(=O)c2ccc(Cl)c(Cl)c2)c2ccccc21	-2%	-1%	56%	19%	4%	2%
CC(C)CCC(C(=O)NC(C)c1ccccc1)C(=O)NC(C)c1ccccc1 (centres undefined)	-10%	u	-19%	-9%	0%	22µM*
Cc1[nH]n(C(N)=S)c(=O)c1C(c1ccccc1)C(C#N)C#N (centres undefined)	u	12%	33%	u	u	9%
CCc1c(C)nc(SCc2cccnc2)[nH]c1=O	-6%	-4%	24%[57 µM]	15%	x	-16%
CCOC(=O)C(C(=O)Nc1cccc(C)n1)C1CCCCC1 (centres undefined)	-4%	-5%	64%	18%	0%	-3%
Cc1ccc(/C=[N+](\[O-])c2ccc(N(C)C)cc2)c2nsnc12	u	32µM*	28µM*	8.9µM*	u	25µM*
CCC(C)(C)c1nnc(NC(=O)C2CCN(C(=O)c3ccco3)CC2)s1	2.4µM*	u	u	1.8µM*	u	35µM*
c1ccc(-c2noc(-c3cccnc3NCc3ccco3)n2)cc1	x	-21%	49%	18µM*	0%	-9%
Cc1ccc(-c2nn(CCC#N)cc2C=C(C#N)C#N)cc1	-6%	-3%	38%	9%[59 µM]	-9%	-5%
COc1ccc(CCNC(=O)c2oc(=O)c3ccccc3c2-c2ccccc2)cc1OC	x	-13%	43%	-8%[59 µM]	6%	15%
CCN(CC)Cc1oc(CO)cc(=O)c1O	-12%	32µM*	u	13µM*	32µM*	u
CC[C@]12c3[nH]c4ccc(OC)cc4c3CCN1C(=O)C(CC(=O)NCC13CC4CC(CC(C4)C1)C3)C[C@@H]2C(=O)N1CCN(C(=O)C2CC2)CC1 (some centres undefined)	-2%	x	50%	x	0%	-24%
O=S(=O)(c1ccc(NC(=S)NN=C(Cc2ccccc2)Cc2ccccc2)cc1)N1CCOCC1	-20%	50µM*	-20%	x	u	-9%[11.4 µM]
O=C(CSc1nc(N2CCCCC2)nc(N2CCCCC2)n1)c1ccccc1	30µM*	-3%	12%	5%[12.7 µM]	0%	8%[11.4 µM]
CC1CCN(CCC(=O)Nc2ccc3c(c2)OCCO3)CC1	x	56µM*	x	-47%	x	x
SMILES	PLK1 PBD block	BAZ2B inh	HP1b binding inh	G9a block	12-LOX inh	JMJD2A Tudor
CCOc1ccc(OCCCC(=O)N(C)CC(=O)Nc2ccc(N3CCOCC3)cc2)cc1	-2%	-5%	-9%	35µM*	-12%	-18%
CC(=O)Nc1sc2c(c1C#N)CCN(Cc1ccccc1)C2	-16%	-7%	38%	x	3%	-24%
C#CCOCCOCCOCCNc1nc(N2CCN(C(=O)C([C@@H](C)CC)n3cc(C(N)Cc4ccc(O)cc4)nn3)CC2)nc(N2CCN(C(=O)[C@H](CCC(=O)O)n3cc(C(N)[C@H](C)CC)nn3)CC2)n1 (some centres undefined)	-2%	79µM*	24%	13%[12.7 µM]	u	u
COC(=O)c1ccccc1NC(=O)CNc1cc(Cl)ccc1N1CCOCC1	-1%	-5%	-2%	45µM*	-21%	-25%
CC1=C(C(=O)OCc2ccccc2)C(/C=C/c2ccccc2)NC(=S)N1 (centres undefined)	-13%	u	-4%	9%[59 µM]	18µM*	u
CC(=O)c1cccc(Nc2nc(=O)c3cccnc3s2)c1	-9%	-5%	26%	50µM*	-7%	-9%
Cc1[nH]c2ccc(F)cc2c1CCN(Cc1cccnc1)C(=S)NC(C)(C)C	-14%	-37%	32%	-15%	-2%	-36%
CC(C)n1cnc2cc(NCc3ccccc3O)ccc21	5%	u	6%	x	12%	-21%
COc1cc(C=C(c2nc3ccccc3s2)c2nc3ccccc3s2)ccc1O	-5%	35µM*	u	3.5µM*	u	45µM*
CC1CCN(C(=O)COC(=O)c2cc3ccccc3cc2O)CC1	u	x	10%	8%[59 µM]	-16%	-16%[57.1 µM]
C#CC[N+](C)(C)CCCCCCCCC	38µM*	32%	30%	-26%[59 µM]	21%	4%[57.1 µM]
CCCn1nnc(NC(=S)NC(=O)c2ccc(-c3ccc(Br)cc3)o2)n1	u	-13%	17%	u	-7%	-29%
COc1ccc(C(=O)n2nc(-c3ccco3)nc2N)cc1	u	-10%	-12%	18µM*	u	u
CCC1S/C(=N/C(=O)NC2CCCCC2)NC1=O (centres undefined)	2%	-2%	33%	4%[59 µM]	0%	-9%
COc1ccc(-n2nc3cc(C)c(NC(C)=O)cc3n2)cc1	-10%	-15%	4%	x	-12%	-12%
Cc1cc(N=CC2=C(O)CC(C)(C)CC2=O)no1	-4%	x	31%	-26%[59 µM]	-29%	79µM*
CCn1c2ccccc2c2cc(NC(=O)CSc3nnc(C4CC4)n3Cc3ccco3)ccc21	-21%	-8%	3%	10µM*	u	-32%
CC(=O)NC1=NN(C(C)=O)C(C)(CC(=O)OC(C)(C)C)S1 (centres undefined)	-8%	-1%	8%	10%	-10%	-4%
Cc1ccc(S(=O)(=O)N(CC(=O)Nc2ccccc2C(=O)O)c2cccc(Cl)c2C)cc1	30µM*	-23%	11%	17%[59 µM]	u	-26%
COc1ccc(NS(=O)(=O)c2cc(OC)ccc2NC(=O)c2cc(C)oc2C)cc1	-13%	-6%	-16%	79µM*	35µM*	u
N#CC(C#N)=c1ccc2c(c1)N1C3=C(CCCC3)CC3CCCCC31N=2 (centres undefined)	-10%	1.8µM*	u	2.2µM*	-1%	45µM*
CC(C)(O)/C=C1/Oc2ccccc2C1N1CCCCC1 (centres undefined)	-2%	-6%	38%	50µM*	172%	-1%
